Laboratory results from PubChem BioAssay (EPA / NIEHS).
Records with an inconclusive call do not appear. Active and inactive are the calls of the source. How the source made its calls: active means hit-call score of the fitted dose curve at least 0.9, where 1 is the maximum; inconclusive means response in the unintended direction; inactive means score below 0.9.

Assay: Tanguay_ZF_120hpf_PFIN_legacy: (Legacy) Oregon State University Tanguay Lab 120 Hour Post-fertilization zebrafish Assay for Pectoral Fin Malformation (AID 2283648);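 further: each larva judged yes or no for fin defect by brightfield with dead larvae skipped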
Description: Tanguay_ZF_120hpf_legacy is a whole embryo, multiplexed endpoint assay using zebrafish larvae exposed for 120 hours post fertilization on a 96-well plate.Tanguay_ZF_120hpf_PFIN_legacy is one of one assay component(s) measured or calculated from the Tanguay_ZF_120hpf_legacy assay. It is designed to make measurements of zebrafish development as detected with brightfield microscopy of developing zebrafish embryos.Data from the assay component Tanguay_ZF_120hpf_PFIN_legacy was analyzed into 1 assay endpoints. This assay endpoint, Tanguay_ZF_120hpf_PFIN_legacy, was analyzed in the positive analysis fitting direction relative to DMSO as the negative control and baseline of activity. Using a type of morphology reporter, gain-of-signal activity can be used to understand changes in developmentals as they relate to the whole embryo. To generalize the intended target to other relatable targets, this assay endpoint is annotated to the zebrafish development intended target family, where the subfamily is pectoral fin morphogenesis.
Zebrafish husbandry: Tropical 5D wild-type adult zebrafish were housed in at an approximate density of 1000 per 100 gallon tank at the Sinnhuber Aquatic Research Laboratory, Oregon State University, Corvallis, OR. Each tank was kept at standard laboratory conditions of 28C on a 14-h light/10-h dark photoperiod in fish water consisting of reverse osmosis water supplemented with a commercially available salt (Instant Ocean). Spawning funnels were placed into the tanks the night prior, and embryos were collected and staged. To increase bioavailability, the chorion was enzymatically removed using pronase (63.6mg/ml, >/= 3.5U/mg, Sigma-Aldrich: P5147) at 4 hours post fertilization (hpf) using a custom automated dechorionator.Chemical exposures: Six hpf dechorionated embryos were placed 1 embryo per well in a 96-well plate prefilled with 90 ul of EM using automated embryo placement systems (AEPS). Ten microliters of each row of dilution plate 2 was added to 2 exposure plates. The final DMSO concentration used was 0.64% (vol/vol). Thirty-two embryos were also exposed to 5uM trimethyltin chloride (positive control). Plates were sealed to prevent evaporation and foil covered to reduce light exposure and kept in a 28C incubator. Embryos were statically exposed until 120 hpf. At 24 hpf, embryos were assessed for photomotor response using a custom photomotor response analysis tool (PRAT) and for developmental toxicity endpoints (MO24: mortality at 24 hpf, DP: developmental progression, SM: spontaneous movement, and NC: notochord distortion). At 120 hpf, locomotor activity was measured using Viewpoint Zebralab and assessed for 18 endpoints. Zebrafish acquisition and analysis program (ZAAP), a custom program designed to inventory, acquire, and manage zebrafish data, was used to collect developmental endpoints as either present or absent (i.e., binary responses were recorded). If mortality occurred for an embryo (at either 24 or 120 hpf), the non-mortality endpoints were not measured.
With `CC(c1ccc(O)cc1)(c1ccc(O)cc1)c1ccc(O)cc1` the outcome was “inactive”. With `CCNc1nc(NC(C)C)nc(SC)n1` the outcome was “inactive”. For `Cc1ccccc1CO[C@@H]1C[C@@]2(C(C)C)CC[C@]1(C)O2`, the outcome was “inactive”. In the case of `CCOCCOC(C)=O`, the outcome is reported as “inactive”. With `Cc1ccccc1[N+](=O)[O-]` the outcome was “inactive”. With `Oc1c(Cl)c(Cl)c(Cl)c(Cl)c1Cl` the outcome was “inactive”. For `CCC(C)(CC)c1cc(NC(=O)c2c(OC)cccc2OC)on1`, the outcome was “inactive”. For `CC(C)(O)C(=O)Nc1ccc([N+](=O)[O-])c(C(F)(F)F)c1`, the outcome was “inactive”. For `NS(=O)(=O)C(F)(F)C(F)(F)C(F)(F)C(F)(F)C(F)(F)C(F)(F)C(F)(F)C(F)(F)F`, the outcome was “inactive”. With `O=NN(c1ccccc1)c1ccccc1` the outcome was “inactive”. With `CCC(=O)O[C@H]1CC[C@H]2[C@@H]3CCC4=CC(=O)CC[C@]4(C)[C@H]3CC[C@]12C` the outcome was “inactive”. In the case of `Cc1cc(O)ccc1Cl`, the outcome is reported as “inactive”. In the case of `CCSC(=O)N(CC)C1CCCCC1`, the outcome is reported as “inactive”. In the case of `Cc1cc(-c2ccc(N)c(C)c2)ccc1N`, the outcome is reported as “inactive”. With `CCCCCCCCOC(=O)c1ccccc1C(=O)OCCCCCCCC` the outcome was “inactive”. For `N#Cc1ccc(N(CC(N)=O)CC(F)(F)F)cc1C(F)(F)F`, the outcome was “inactive”. For `CCOC(=O)C(O)(c1ccc(Cl)cc1)c1ccc(Cl)cc1`, the outcome was “inactive”. For `ClC1=C(Cl)[C@]2(Cl)[C@@H]3[C@@H](Cl)[C@H]4O[C@H]4[C@@H]3C1(Cl)C2(Cl)Cl`, the outcome was “inactive”. For `O=C(O)C(F)(F)C(F)(F)C(F)(F)C(F)(F)C(F)(F)F`, the outcome was “inactive”. In the case of `COc1ccc(O)c(C(C)(C)C)c1`, the outcome is reported as “inactive”. With `Nn1cnnc1` the outcome was “inactive”. In the case of `Nc1ccc(-c2ccc(N)cc2)cc1`, the outcome is reported as “inactive”. In the case of `O=S(=O)(O)C(F)(F)C(F)(F)C(F)(F)C(F)(F)C(F)(F)C(F)(F)F`, the outcome is reported as “inactive”. For `C=CC(N)=O`, the outcome was “inactive”. For `O=C(O)C(F)(F)C(F)(F)C(F)(F)C(F)(F)C(F)(F)C(F)(F)C(F)(F)C(F)(F)F`, the outcome was “inactive”. With `ClC1=C(Cl)[C@]2(Cl)[C@@H]3[C@H]4C[C@H]([C@@H]5O[C@H]45)[C@@H]3[C@@]1(Cl)C2(Cl)Cl` the outcome was “inactive”. With `Oc1ccc(C(c2ccc(O)cc2)(C(F)(F)F)C(F)(F)F)cc1` the AC50 was 53.3 µM (active). For `Cc1cc2c3c(c1)C(c1ccccc1)=N[C@@H](NC(=O)c1ccncc1)C(=O)N3CC2`, the outcome was “inactive”. With `COS(=O)(=O)OC` the outcome was “inactive”. For `ClC(Cl)=C(c1ccc(Cl)cc1)c1ccc(Cl)cc1`, the outcome was “inactive”. In the case of `Oc1ccc(Cl)cc1Cl`, the outcome is reported as “inactive”. For `CCC(C)(c1ccc(O)cc1)c1ccc(O)cc1`, the AC50 was 44.7 µM (active). In the case of `CN(C)CCO`, the outcome is reported as “inactive”. For `CO/C=C(/C(=O)OC)c1ccccc1COc1cccc(C(F)(F)F)n1`, the AC50 was 5.66 µM (active). For `Clc1ccc(C(c2ccccc2Cl)C(Cl)(Cl)Cl)cc1` (stereo not given), the outcome was “inactive”. With `CCCN(CCC)N=O` the outcome was “inactive”. With `CC1=C2C[C@H]3[C@@H](CC=C4C[C@@H](O)CC[C@@]43C)[C@@H]2CC[C@]12O[C@@H]1C[C@H](C)CN[C@H]1[C@H]2C` the AC50 was 21.8 µM (active). In the case of `O=C(NC(=O)c1cc(F)c(F)cc1Cl)Nc1cc(F)ccc1N1CCC(C(=O)O)CC1`, the outcome is reported as “inactive”. For `C=CC(=O)NCNC(=O)C=C`, the outcome was “inactive”. With `CCCCCCCCCC[N+](C)(C)CCCCCCCCCC` the outcome was “inactive”.
